An excerpt weighted towards active compounds, which were near 4.6% of everything screened.
D1 agonist = agonists of human D1 dopamine receptor; HEK293 T-REx D1 cells, calcium flux, agonist mode; P21728; 1% of 360,000 active; activation, % at 2 µM; note: 0% is about no effect
Target sequence (P21728 whole entry, looked up): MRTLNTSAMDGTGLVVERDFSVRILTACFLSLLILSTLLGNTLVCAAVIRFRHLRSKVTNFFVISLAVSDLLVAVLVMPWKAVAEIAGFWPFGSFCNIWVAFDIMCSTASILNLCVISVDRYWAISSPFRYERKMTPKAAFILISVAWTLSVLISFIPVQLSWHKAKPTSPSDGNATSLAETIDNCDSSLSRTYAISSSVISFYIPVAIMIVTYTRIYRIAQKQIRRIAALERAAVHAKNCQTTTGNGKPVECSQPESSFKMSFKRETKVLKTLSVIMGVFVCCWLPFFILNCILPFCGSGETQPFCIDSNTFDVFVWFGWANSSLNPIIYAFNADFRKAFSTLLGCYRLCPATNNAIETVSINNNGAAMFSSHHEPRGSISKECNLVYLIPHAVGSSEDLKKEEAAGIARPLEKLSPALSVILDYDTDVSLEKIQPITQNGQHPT
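Agonism was scored from calcium flux recorded over 180 s (1 read/s) after pintool compound addition, following a 10-cycle baseline. Cells were inducible force-coupled HEK293 TREx D1, plated overnight at 30 C and loaded with no-wash calcium dye.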
TRHR ag = activates the human TRH receptor. P34981. TRHR cells, calcium flux fluo-8, FDSS agonist mode. activation, % at 2 µM. 0.18% of 360,000 active; note: 0% is about no effect
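Fluo-8-loaded TRHR cells; 10 s baseline, compound added, kinetic Ca2+ fluorescence read 1/s, agonist mode.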
TRHR PAM = allosteric enhancers of human TRH receptor | P34981 | AID 493056 | 0.66% of 360,000 active | enhancement, % at 2 µM | TRHR cells, fluo-8 calcium fluorescence, EC20 TRH enhancement; in the data active = enhancement above about 30%; note: 0% is about no effect
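TRHR-expressing cells loaded with fluo-8 calcium dye were read kinetically (ex 480/em 530) during compound addition, then stimulated with an EC20 of TRH (10 nM final). Enhancement of the Gq-mediated intracellular calcium response was scored.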
D1 antag = antagonists of human D1 dopamine receptor. P21728. HEK293 TREx D1 cells, calcium flux, dopamine EC80; stronger effect = lower value. activity change, negative = inhibition, % at 10 µM. 3.2% of 360,000 active. AID 504652; in the data active = activity change below about -30%; note: % is set by controls: 0 for no effect and ±100 for the full control effect
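After overnight tetracycline induction at 30 C, force-coupled D1 HEK293 cells took up a no-wash calcium dye at room temperature. Compounds were added and monitored 180 s, and the response to EC80 dopamine was then recorded.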
D1 potentiator = enhances dopamine response at the human D1 receptor. P21728. HEK293 TREx D1 cells, calcium flux, dopamine EC20 potentiation. potentiation, % at 10 µM. 0.036% of 360,000 active; in the data active = potentiation above about 30%; note: 0% is about no effect
Active calls of the source: *; / = no result shown; ! = repeats disagree. Cut-off read from the data, not from the text of the source, unless noted: active = activation above about 30%; inactive = the rest.

SMILES	D1 agonist	TRHR ag	TRHR PAM	D1 antag	D1 potentiator
COc1ccc([C@H]2CC(=O)C=C(c3cc4ccccc4s3)C2)cc1OC	2	0	-8	-48*	4
O=C(Nc1cccc(F)c1)c1cc(S(=O)(=O)N2CCOCC2)cs1	7	0	1	-84*	-1
Cc1ccccc1C(=O)N1CCc2ccccc2C1	49*	-1	26	-6	8
Cc1ccc(CNC(=O)Cn2ncc3c(C)n(Cc4ccc(Cl)cc4)c(C)c3c2=O)cc1	-2	0	25	10	2
COC(=O)CC(=O)Cc1nc(N)nc(Nc2ccc(C)c(C)c2)n1	1	-2	-6	-50*	-9
CCOC(=O)N1CCN(Cc2nc3cc(NC(=O)C(C)C)ccc3n2C(C)C)CC1	3	-2	5	-25	0
CC1=C(c2ccc(C)cc2)S(=O)(=O)NC1=NCCCN1CCN(c2ccccc2F)CC1	-2	0	-1	8	-2
Cc1ccc(CN2COc3c(Cl)cc4c(-c5ccccc5)cc(=O)oc4c3C2)cc1	6	3	4	-32*	-1
Cc1cccc(-n2ncc3c(NCCc4ccc(S(N)(=O)=O)cc4)ncnc32)c1	0	0	-6	-48*	-10
O=C(Nc1nnc(-c2ccccc2)o1)Nc1ccc(F)cc1F	3	1	-1	-31*	-2
Cn1c(Cc2nc(-c3cnccn3)no2)nnc1SCC(=O)Nc1ccccc1	0	0	10	-87*	4
CCN(CC)S(=O)(=O)c1ccc2c(c1)[nH]c(=S)n2CC	10	-1	38*	4	9
Cn1c(Cn2c(=O)sc3ccccc32)nnc1SCC(=O)NCc1ccco1	2	0	1	-12	-2
Cc1ccc(CNS(=O)(=O)c2ccc(-c3cnc(C4CC4)o3)cc2)cc1	9	0	4	-27	-5
Oc1ccc(Cl)cc1CNCc1ccc(Cl)cc1	21	1	-1	18	1
Cc1cc2c(s1)c1cnn(Cc3ccccc3)c(=O)c1n2C	0	-1	0	0	8
O=C(NNc1ccnc2cc(Cl)ccc12)C1CCCCC1	14	0	2	-32*	-4
CC1CN(C(=S)Nc2ccccc2C(F)(F)F)CC(C)O1 (stereo unspecified)	2	0	4	-34*	-1
CCc1ccc(-n2c(=O)c3ccc(C(=O)NCCc4ccccc4)cc3n(Cc3ccccc3C#N)c2=O)cc1	3	-1	1	7	0
Cc1cccc2sc(N(Cc3cccnc3)C(=O)c3cccs3)nc12	-1	0	-1	/	0
Cc1nc2nc(SCC(=O)C(C)(C)C)[nH]c2cc1Br	0	1	-6	-47*	-8
O=C(Nc1ccc(C(=O)N2CCN(c3cccc(Cl)c3)CC2)cc1)c1nsc2ccccc12	3	0	-3	-5	-2
O=C(CCn1nnc2ccccc21)Nc1nnc(COc2ccccc2F)s1	3	0	32*	17	4
CN(C)CCCN(C(=O)CCc1ccccc1)c1nc2ccc(F)cc2s1	32*	4	0	-6	-7
CSC1=NSC2=NC(=O)/C(=C\c3coc4ccccc4c3=O)C(=N)N12	306*	121*	19	-48*	4
SMILES	D1 agonist	TRHR ag	TRHR PAM	D1 antag	D1 potentiator
CN(C)S(=O)(=O)c1ccc(C(=O)N2CC(=O)Nc3ccc(Br)cc3C2c2ccc(F)cc2)cc1 (stereo unspecified)	4	0	-13	5	0
C=C(C)CC(NCc1ccco1)c1ccc(OC)cc1 (stereo unspecified)	5	1	-3	-36*	4
O=C(NCCc1ccccc1)c1cc2sccc2n1Cc1ccc(F)cc1	8	0	-7	-31*	-3
COc1ccccc1C1CC(=O)N(c2cccc(C(F)(F)F)c2)C2=C1C(=O)OC2 (stereo unspecified)	2	10	-9	-1	-3
Fc1ccc(N2CCN(c3nc(CN4CCOCC4)nc4scc(-c5ccccc5)c34)CC2)cc1	4	0	-8	-46*	-2
COc1ccc(Br)cc1CNC(=O)CN1C(=O)c2cccnc2Oc2ccc(C)cc21	0	-1	1	7	0
CCOC(=O)c1ccc(N2NC(=O)/C(=C/c3ccc(OC(=O)c4ccco4)c(OC)c3)C2=O)cc1	1	1	-5	-2	-4
CSc1ccccc1C(=O)Nc1ccc(S(=O)(=O)NC2=NCCCCC2)cc1	0	-1	-6	23	-3
COc1ccc(C2N3CC4(C)CN2CC(c2ccccc2)(C3)C4=O)cc1 (stereo unspecified)	-1	1	3	2	6
CCCNC(=O)Nc1cc(C(=O)NCc2cccc(OCC)c2)ccc1N1CCCC1	-1	-1	2	4	0
COc1ccc(CNS(=O)(=O)c2ccc(C(=O)N(C)C)s2)cc1	-2	1	-1	-2	0
CCCN(CC(=O)Nc1ccccc1OC)C(=O)CCC(=O)c1ccc(OCC)cc1	1	1	-1	-8	-3
Cc1cc(Br)ccc1NC(=O)CN(C)C(=O)c1ccc(-n2cncn2)c([N+](=O)[O-])c1	1	0	3	-41*	/
O=C(CCn1c(=O)c2ccccc2n(Cc2ccc(F)cc2Cl)c1=O)NCc1ccc2c(c1)OCO2	0	-1	0	14	4
CCN1/C(=C/C=C/C=C/C=C/c2sc3ccccc3[n+]2CC)Sc2ccccc21	0	1	32*	0	2
CC(C)(C)c1ccc(C(=O)NCC(=O)OCc2cc(=O)n3nc(C4CC4)sc3n2)cc1	0	0	-3	13	-6
CCOC(=O)c1cccnc1SCC(=O)Nc1ccc(C)cc1C	1	0	0	-12	-2
Cc1cc(C)n(C(=O)c2ccc(NC(=O)CC(C)C)cc2)n1	2	0	-16	-94*	-14
Cc1cccc(Cn2c(=O)n(Cc3ccccc3)c(=O)c3oc4ccccc4c32)c1	1	-1	-2	3	-4
Cc1cc(C)cc(-n2ccnc2SCC(=O)Nc2cccc3ccccc23)c1	4	0	1	0	-2
Cc1cccn2c(=O)cc(CSc3nnc(NC(=O)C(C)C)s3)nc12	2	0	-2	0	0
CC1=Nc2ccccc2/C1=C/c1sc(=N)n(-c2nccs2)c1O	58*	16	-1	-8	-4
O=[N+]([O-])c1ccc(-n2ccnc2)cc1	2	1	0	-38*	-9
Cn1nccc1C(=O)Nc1sc2c(c1C#N)CCCC2	-1	2	0	4	-11
COc1cc(S(=O)(=O)NCCc2c(C)[nH]c3ccc(C)cc23)ccc1Br	4	1	-10	-5	0
Cc1nn(-c2ccccc2)c(C)c1/C=C/C(=O)OCC(=O)N(C)C1CCS(=O)(=O)C1 (stereo unspecified)	2	1	4	-84*	-6
CC(=O)Nc1ccc(NC(=O)CSc2nccn2Cc2ccc3c(c2)OCO3)cc1	2	1	1	-3	-2
COc1ccc(S(=O)(=O)c2c(O)c3ccc(C(=O)NCc4ccccc4)cc3[nH]c2=O)cc1	1	0	2	3	0

Screening data (PubChem BioAssay)
